# Test results as given in PubChem BioAssay AID449762 (Southern Research Specialized Biocontainment Screening …, 2010).
# The whole screen tested about 330,000 compounds, of which about 1,900 (0.58%) were called active. About 4% were inconclusive and are not listed. Not all results are given here. Results with a measured potency or affinity are listed apart. Unmarked numbers belong to inactive results. Rule as the data show it: inconclusive = inhibition above about 70% without an active follow-up result; inactive = below that.
# Test: M. tuberculosis growth inhibition, HTS (AID 449762);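 also: bacterial growth assessed after seven days of incubation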
# Conditions: M. tuberculosis H37Rv growth inhibition, 7H9 media; at 25 µM; active compounds read high
row,Structure (SMILES),inhibition [%]
1,COc1ccc(N=NC2=C(O)CC(C)(C)CC2=O)cc1,-3.64
2,Cc1nc2ccc(N=NC3=C(O)CC(C)(C)CC3=O)cc2s1,1.45
3,COc1ccc(CCN2CC(O)=C(c3nc(C)cs3)C2=N)cc1OC,7.01
4,COc1cccc(OCc2cc(C(=O)NCCN3CCCCC3CO)no2)c1 (stereo unspecified),-19.8
5,Cc1ccc2nc(-c3ccccc3)c(-c3ccccc3)nc2c1,2.44
6,Cc1ccc(NNc2c(C)nc3ccccc3nc2=O)cc1,42.5
7,O=C(Nc1ccc(S(=O)(=O)Nc2ncccn2)cc1)c1ccco1,-1.81
8,COc1ccc(/C=C2\SC(=O)N(CCNC(=O)Cn3[nH]c(=O)c4ccccc4c3=O)C2=O)cc1,1.03
9,COc1ccc(C2SCC(=O)N2c2ccc(C)cc2)cc1 (stereo unspecified),-1.14
10,CCC(=O)N1N=C(c2ccccc2)CC1c1ccc([N+](=O)[O-])cc1 (stereo unspecified),2.69
11,COc1ccc(C2CC(c3cccs3)=NN2S(C)(=O)=O)cc1 (stereo unspecified),-0.06
12,O=C(O)C1CC(c2ccccc2)=Nc2ccccc2S1 (stereo unspecified),13.4
13,COc1ccc(O)c(C2=Nc3ccccc3N=C(c3cccs3)C2)c1,-0.29
14,O=C(Nc1ccccc1)N1CCC(O)(c2cccc(C(F)(F)F)c2)CC1,1.21
15,CCN(CC)CCCN=C1N[C@@H](c2cccc(F)c2)C(C(=O)OC)=C(C)N1Cc1ccccc1,-0.31
16,CC(C)C(NC(=O)OCc1ccccc1)C(=O)OCC(=O)NCc1ccco1 (stereo unspecified),8.7
17,Cc1ccc(C(=O)NNC(=O)c2cccc(C)c2)cc1,-4.89
18,CCOc1ccc(S(=O)(=O)Nc2ncn[nH]2)cc1,1.15
19,COc1ccc2c(c1)c(C(C)=O)c(C)n2C,4.3
20,CCOC(=O)c1c(C)n(C)c2ccc(OC(=O)c3ccc([N+](=O)[O-])cc3)cc12,25.7
21,CC12CCC(=O)N1C(C(=O)N1CCN(c3ccc(C(F)(F)F)cc3[N+](=O)[O-])CC1)CS2 (stereo unspecified),4.09
22,CC1(c2nnc(-c3ccccc3)o2)CC(c2ccncc2)=NO1 (stereo unspecified),10.1
23,CC1(c2nnc(-c3ccccc3)o2)CC(c2ccccc2)=NO1 (stereo unspecified),4.65
24,Cc1nc(C)c(-c2csc(Nc3ccccn3)n2)s1,5.67
25,O=S(=O)(c1cccc2cccnc12)N1CCN(c2ccccn2)CC1,-2.85
26,COc1ccc(S(=O)(=O)N2CCN(CC(=O)Nc3ccccc3OC)CC2)cc1,5.95
